Test results published in PubChem BioAssay (NCI).
About 83,000 compounds went through this panel and 20% of them were active in at least one assay; those are over-represented in the sample as a whole.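 Plates (96-well) were seeded with cells, treated with compound at one concentration, and incubated for 48 hours before percent growth was determined.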 Active and inactive are the calls of the source. The calls were made as follows: active = growth percent below 10; inactive = the rest.

Tests used:
Experiment in all cases: NCI-60 one-dose screen, 48 h (100 = growth as untreated, 0 = no growth, -100 = all killed)
Settings in all cases: 10 µM unless noted
DU-145 prostate = test system: DU-145 prostate
K-562 leukemia = test system: K-562 leukemia
MALME-3M melanoma = test system: MALME-3M melanoma
MDA-MB-231 breast = test system: MDA-MB-231 breast
SF-268 CNS = test system: SF-268 CNS
SF-295 CNS = test system: SF-295 CNS
SF-539 CNS = test system: SF-539 CNS
UACC-257 melanoma = test system: UACC-257 melanoma
M14 melanoma = test system: M14 melanoma
HCT-15 colon = test system: HCT-15 colon
HT29 colon = test system: HT29 colon
SNB-75 CNS = test system: SNB-75 CNS
SNB-19 CNS = test system: SNB-19 CNS
U251 CNS = test system: U251 CNS
PC-3 prostate = test system: PC-3 prostate
SK-MEL-5 melanoma = test system: SK-MEL-5 melanoma
UACC-62 melanoma = test system: UACC-62 melanoma
LOX IMVI melanoma = test system: LOX IMVI melanoma
SK-MEL-28 melanoma = test system: SK-MEL-28 melanoma
RXF 393 renal = test system: RXF 393 renal

Measured: growth

Nc1ncnc2c1ncn2C1OC(COC(c2ccccc2)(c2ccccc2)c2ccccc2)C(O)C1O (centres undefined)
inactive: DU-145 prostate 73% | K-562 leukemia 82.3% | MALME-3M melanoma 95.5% | MDA-MB-231 breast 84.5% | SF-268 CNS 100% | SF-295 CNS 48.1% | SF-539 CNS 103% | UACC-257 melanoma 108% | M14 melanoma 101% | HCT-15 colon 98.2% | HT29 colon 82.8% | SNB-75 CNS 76.2% | SNB-19 CNS 96.5% | U251 CNS 99.5% | PC-3 prostate 88.7% | SK-MEL-5 melanoma 92.3% | UACC-62 melanoma 95.6% | LOX IMVI melanoma 91.4% | SK-MEL-28 melanoma 96.2%

CCC(C)Nc1ccc(N)cc1 (centres undefined)
inactive: DU-145 prostate 32.1% | SF-268 CNS 47% | SF-295 CNS 11.4% | SF-539 CNS 47.5% | M14 melanoma 31.9% | HCT-15 colon 30.5% | SNB-75 CNS 29.8% | SNB-19 CNS 30.6% | U251 CNS 10.3% | UACC-62 melanoma 30.3% | SK-MEL-28 melanoma 71.6%
active: K-562 leukemia 3.79% | MALME-3M melanoma -15.6% | MDA-MB-231 breast 4.8% | UACC-257 melanoma -43.1% | HT29 colon 7.64% | PC-3 prostate 6.03% | SK-MEL-5 melanoma -6.02% | LOX IMVI melanoma 5.41%

CCCCn1c(-c2cccc(OC)c2)nc2cc(OC)c(OC)cc2c1=O
active: UACC-257 melanoma -16.6%
inactive: DU-145 prostate 93.4% | K-562 leukemia 77.9% | MALME-3M melanoma 252% | MDA-MB-231 breast 89.2% | SF-268 CNS 95.4% | SF-295 CNS 99.5% | SF-539 CNS 108% | M14 melanoma 107% | HCT-15 colon 103% | HT29 colon 110% | SNB-75 CNS 96.1% | SNB-19 CNS 89.7% | U251 CNS 96.3% | SK-MEL-5 melanoma 97.1% | UACC-62 melanoma 83.6% | LOX IMVI melanoma 89.2% | SK-MEL-28 melanoma 109%

COc1ccccc1S(=O)(=O)Nc1ccc2c3c(cc(-c4cnn(C)c4)nc13)C(=O)N2C
inactive: DU-145 prostate 64.2% | MALME-3M melanoma 51.2% | MDA-MB-231 breast 40.7% | RXF 393 renal 40.2% | SF-268 CNS 59.8% | SF-295 CNS 35.1% | SF-539 CNS 34.6% | UACC-257 melanoma 44.8% | M14 melanoma 42.6% | HCT-15 colon 27.6% | HT29 colon 18% | SNB-75 CNS 26.6% | SNB-19 CNS 50% | U251 CNS 52% | PC-3 prostate 42.1% | SK-MEL-5 melanoma 29.5% | UACC-62 melanoma 18.2% | LOX IMVI melanoma 10.4% | SK-MEL-28 melanoma 63.1%

COc1ccc(-c2coc3c(CO)c(O)ccc3c2=O)cc1
inactive: MALME-3M melanoma 21.3% | MDA-MB-231 breast 25% | SF-268 CNS 22.2% | SF-295 CNS 23.1% | SF-539 CNS 47.9% | UACC-257 melanoma 90.3% | M14 melanoma 75.5% | HCT-15 colon 43.2% | HT29 colon 85.8% | SNB-75 CNS 115% | SNB-19 CNS 72.5% | SK-MEL-5 melanoma 58.7% | UACC-62 melanoma 32.5% | SK-MEL-28 melanoma 88.8%
active: DU-145 prostate 9.29% | RXF 393 renal -27.4% | U251 CNS -58.9% | PC-3 prostate -27.7% | LOX IMVI melanoma -27.9%

Fc1cccc(F)c1C#Cc1ccc2cccnc2c1
inactive: DU-145 prostate 96.5% | MALME-3M melanoma 90.3% | MDA-MB-231 breast 78% | RXF 393 renal 101% | SF-268 CNS 88.6% | SF-295 CNS 101% | SF-539 CNS 102% | UACC-257 melanoma 88.2% | M14 melanoma 95.7% | HCT-15 colon 74.9% | HT29 colon 69% | SNB-75 CNS 97.8% | SNB-19 CNS 91.3% | U251 CNS 80.6% | PC-3 prostate 86.1% | SK-MEL-5 melanoma 71.9% | UACC-62 melanoma 71.3% | LOX IMVI melanoma 86.9% | SK-MEL-28 melanoma 106%

COc1ccc(-c2cc3ccc(N(C)C)cc3nc2N)c(F)c1
inactive: DU-145 prostate 56.1% | MALME-3M melanoma 25.3% | MDA-MB-231 breast 48.5% | RXF 393 renal 32.4% | SF-268 CNS 56.5% | SF-295 CNS 25.4% | SF-539 CNS 49.1% | UACC-257 melanoma 23.3% | HCT-15 colon 31% | SNB-75 CNS 55% | SNB-19 CNS 49.8% | U251 CNS 31.3% | PC-3 prostate 28.2% | UACC-62 melanoma 48.2% | LOX IMVI melanoma 23.9% | SK-MEL-28 melanoma 38.4%
active: M14 melanoma -60.5% | HT29 colon 7.61% | SK-MEL-5 melanoma -62.7%

COc1ccc(C(=O)Cn2cnc3c(Nc4cc(C(=O)Nc5ccc(N6CCN(CCO)CC6)cc5)ccc4C)ncnc32)cc1
inactive: DU-145 prostate 105% | MALME-3M melanoma 116% | MDA-MB-231 breast 110% | RXF 393 renal 113% | SF-268 CNS 98.6% | SF-295 CNS 93.2% | SF-539 CNS 98.2% | UACC-257 melanoma 104% | M14 melanoma 95.3% | HCT-15 colon 102% | HT29 colon 101% | SNB-75 CNS 79.4% | SNB-19 CNS 108% | U251 CNS 105% | PC-3 prostate 105% | SK-MEL-5 melanoma 102% | UACC-62 melanoma 104% | LOX IMVI melanoma 94.2% | SK-MEL-28 melanoma 105%

Cc1ccc2c(C3C(C#N)=C(N)Oc4cc5ccccc5cc43)cc(=O)oc2c1 (centres undefined)
inactive: DU-145 prostate 16% | MALME-3M melanoma 66.4% | MDA-MB-231 breast 50.6% | SF-268 CNS 54.6% | UACC-257 melanoma 67.8% | HCT-15 colon 31% | SNB-75 CNS 20.3% | SNB-19 CNS 29.9% | U251 CNS 23.5% | PC-3 prostate 18.8% | SK-MEL-5 melanoma 13.6% | UACC-62 melanoma 39.2% | LOX IMVI melanoma 38.4% | SK-MEL-28 melanoma 64.4%
active: RXF 393 renal -11% | SF-295 CNS 9.32% | SF-539 CNS 2.31% | M14 melanoma 0.37% | HT29 colon 6.66%

O=[N+]([O-])c1ccc(NS(=O)(=O)c2ccccc2)c2ccccc12
inactive: DU-145 prostate 62.4% | MALME-3M melanoma 18.8% | MDA-MB-231 breast 70.1% | RXF 393 renal 41.6% | SF-268 CNS 42.3% | SF-295 CNS 43% | SF-539 CNS 45.1% | UACC-257 melanoma 16.3% | M14 melanoma 41% | HCT-15 colon 46.8% | HT29 colon 57.5% | SNB-75 CNS 42.5% | SNB-19 CNS 48.4% | U251 CNS 37.5% | PC-3 prostate 53.2% | UACC-62 melanoma 22.7% | LOX IMVI melanoma 43.8% | SK-MEL-28 melanoma 37.5%
active: SK-MEL-5 melanoma 0.136%

COc1ccccc1S(=O)(=O)Nc1ccc2c3c(cc(-c4cnn(C5CC5)c4)nc13)C(=O)N2C
inactive: DU-145 prostate 85.1% | MALME-3M melanoma 63.9% | MDA-MB-231 breast 52.8% | RXF 393 renal 89.8% | SF-268 CNS 84.3% | SF-295 CNS 53.7% | SF-539 CNS 60.8% | UACC-257 melanoma 66.2% | M14 melanoma 61.1% | HCT-15 colon 62.7% | HT29 colon 44% | SNB-75 CNS 19.2% | SNB-19 CNS 77.6% | U251 CNS 81.6% | PC-3 prostate 61.3% | SK-MEL-5 melanoma 57.5% | UACC-62 melanoma 35.4% | LOX IMVI melanoma 47.5% | SK-MEL-28 melanoma 77%

C=C1C(=O)O[C@H]2[C@H]1CC/C(COC(=O)c1ccc3ccccc3c1)=C\CC[C@@]1(C)O[C@@H]21
inactive: SF-295 CNS 43.1% | SNB-75 CNS 25.1% | SNB-19 CNS 11.6%
active: DU-145 prostate -81.1% | MALME-3M melanoma -75.8% | MDA-MB-231 breast -62.3% | RXF 393 renal -91% | SF-268 CNS -41% | SF-539 CNS -94.9% | UACC-257 melanoma -24.6% | M14 melanoma -58.8% | HCT-15 colon -45.4% | HT29 colon -87.5% | U251 CNS -67.3% | PC-3 prostate -64% | SK-MEL-5 melanoma -74.6% | UACC-62 melanoma -73% | LOX IMVI melanoma -89.7% | SK-MEL-28 melanoma -61.2%

CC1=C2C(=C[C@@](C)(CO)[C@@H]2OC(=O)N(C)CCN(C)C(=O)OC(C)(C)C)C(=O)[C@](C)(O)C12CC2
active: DU-145 prostate 8.82% | RXF 393 renal -57.3% | SF-268 CNS 4.84% | SF-295 CNS 5.06% | HT29 colon 6.33%
inactive: MALME-3M melanoma 67.3% | MDA-MB-231 breast 48% | SF-539 CNS 57.9% | UACC-257 melanoma 100% | M14 melanoma 54.8% | HCT-15 colon 21% | SNB-75 CNS 79.9% | SNB-19 CNS 72.3% | U251 CNS 22.6% | PC-3 prostate 47.7% | SK-MEL-5 melanoma 76.7% | UACC-62 melanoma 84.2% | LOX IMVI melanoma 61.8% | SK-MEL-28 melanoma 82.3%

OCc1cnccc1NC12CC3CC(CC(C3)C1)C2
inactive: DU-145 prostate 104% | MALME-3M melanoma 99.4% | MDA-MB-231 breast 97.6% | RXF 393 renal 99.9% | SF-268 CNS 98.3% | SF-295 CNS 102% | SF-539 CNS 108% | UACC-257 melanoma 90% | M14 melanoma 100% | HCT-15 colon 103% | HT29 colon 88.7% | SNB-75 CNS 105% | SNB-19 CNS 101% | U251 CNS 98.9% | PC-3 prostate 102% | SK-MEL-5 melanoma 98.3% | UACC-62 melanoma 104% | LOX IMVI melanoma 96.7% | SK-MEL-28 melanoma 105%

O=c1c(-c2ccc3c(c2)OCO3)coc2c(CO)c(O)ccc12
active: DU-145 prostate -20.8% | MALME-3M melanoma -45.1% | MDA-MB-231 breast -33.6% | RXF 393 renal -84% | SF-268 CNS -43.3% | SF-295 CNS 3.29% | SF-539 CNS -9.82% | UACC-257 melanoma 9.01% | SNB-75 CNS -5.16% | U251 CNS -92.6% | PC-3 prostate -52.4% | SK-MEL-5 melanoma 5.73% | UACC-62 melanoma -53.1% | LOX IMVI melanoma -43.6%
inactive: M14 melanoma 45% | HCT-15 colon 12.6% | HT29 colon 86.1% | SNB-19 CNS 13.5% | SK-MEL-28 melanoma 40.3%
